Test results taken from PubChem BioAssay AID1080 (Emory University Molecular Libraries Screening Center, 2008).
About 640 (49%) of roughly 1,300 compounds were called active.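 Rule for the calls: active = cAMP induction above 50% in the main assay while under 30% in all four parallel counter assays; inactive = the rest.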 The set was probably picked from earlier hits. Not all results are given here.

How the values were obtained:
[1] = cAMP induction in EP2, EP4, beta2-AR and parental cells, confirmation, counter-screen for EP2 modulator project, cell-based, five parallel assays, C6 glioma, HEK293 (AID 1080); conditions: cAMP HTRF induction
[2] = target: Prostaglandin E2 receptor EP2 subtype (Homo sapiens) (UniProt P43116); assay: as above; conditions: cAMP HTRF induction, stronger effect = higher value, screened at 20 µM (by protocol), percent of 1 uM PGE2 response, plus low (about EC15) PGE2 agonist
[3] = measured here: EP4 receptor counter-screen, percent of 1 uM PGE2 response, plus low (about EC15) PGE2 agonist
[4] = measured here: beta2 adrenergic HEK293 counter-screen
[5] = measured here: cAMP conditions counter-screen
[6] = measured here: parent C6 cells counter-screen

SMILES | cAMP induction [1, 3] [%] | cAMP induction [1, 4] [%] | cAMP induction [1, 5] [%] | cAMP induction [1, 6] [%] | cAMP induction [2]
CCOC(=O)C1=C(CN2CCc3ccccc32)NC(=O)NC1c1ccc(Cl)cc1 (stereo not given) | -13 | -5.75 | -12.2 | -1.26 | 42.4% (inactive)
CSc1ncnc2sc(C)c(C)c12 | 5.89 | 2.78 | 5.03 | 0.0167 | 42.1% (inactive)
CC(C)NC(=S)NN=C1CCCCCCCCCCC1 | 1.01 | 7.6 | 2.87 | -7.59 | 54.8% (active)
COc1ccc(C)c(Cn2c(-c3nonc3N)nc3ccccc32)c1 | 4.7 | -6.52 | 1.9 | 1.52 | 69.6% (active)
CC(C)Oc1ccc(Cc2n[nH]c(=S)n2Cc2ccccc2)cc1Cl | -4.47 | -10.4 | 0.63 | 2.28 | 40% (inactive)
Cc1cc(NC(=O)CN2CCCC(C)C2)n(-c2nc3ccccc3s2)n1 (stereo not given) | 16.2 | 6.5 | -2.07 | -6.69 | 50.7% (active)
CC1CCN(c2nc3c(c(=O)[nH]c(=O)n3C)n2CCCc2ccccc2)CC1 | 4.8 | -2.72 | -1.35 | -0.403 | 42.2% (inactive)
Cc1ccc(C(=O)c2c(NC(=O)c3ccncc3)sc3c2CCCC3)cc1 | 4.56 | -17.1 | 0.45 | 3.43 | 54.2% (active)
Cc1ccccc1-c1n[nH]c(=S)n1/N=C/c1ccc(-c2ccccc2Br)o1 | 18.4 | 14.3 | 22.4 | 19.4 | 57.9% (active)
COC(=O)CSc1nc2c(c(C3CC=CCC3)c1C#N)CCC2 (stereo not given) | 1.11 | 7.56 | 3.4 | 4.46 | 69.8% (active)
Oc1ccc(/C=N/N(Cc2ccccc2)c2ccccc2)cc1 | -13.7 | -14.9 | -0.103 | 2.51 | 55.2% (active)
O=c1cc(N2CCCCC2)c(-c2ccccc2)nn1Cc1cccc(F)c1 | -7.11 | -13 | 3.15 | 3.46 | 79.6% (active)
Cc1ccccc1C(=O)Nc1ccccc1Sc1ccccc1 | -6.34 | -0.06 | -1.62 | -1.24 | 73.7% (active)
CCOc1ccc(NC(=O)CSc2ncnc3c2sc2ccccc23)cc1 | 80.8 | 81.1 | 79.9 | 80.1 | 77.7% (inactive)
O=C(CN1CCCCC1)N1c2ccccc2Sc2ccc(C(F)(F)F)cc21 | -11.3 | -1.41 | -5.21 | -5.14 | 47.3% (inactive)
CCc1ccccc1NC(=O)/C(=C/c1ccccc1)c1ccccc1 | -11.7 | 34 | -0.563 | -0.623 | 53.6% (inactive)
CC(=O)c1ccc2c(c1)c1ccccc1n2CC(C)C | 8.49 | 0.833 | 9.82 | 9.42 | 58.9% (active)
CCC(C)(C)c1ccc(OCC(=O)N(C)C)c(C(C)(C)CC)c1 | -18 | -18.7 | -1.65 | -11.3 | 18.5% (inactive)
Cc1cccc(Cn2c(N3CCN(c4ccccc4)CC3)nc3c2c(=O)n(C)c(=O)n3C)c1 | -5.29 | -6.91 | 5.21 | 1.06 | 54.8% (active)
CCOC(=O)c1c(N)nn(C(=O)c2ccccc2)c1-c1ccccc1 | -2.57 | -8.03 | 0.963 | -2.53 | 53.3% (active)
O=C(Nc1ccccc1N1CCCCC1)c1ccc2nccnc2c1 | -20.6 | -12.3 | -1.35 | -3.85 | 56.9% (active)

SMILES | cAMP induction [1, 3] [%] | cAMP induction [1, 4] [%] | cAMP induction [1, 5] [%] | cAMP induction [1, 6] [%] | cAMP induction [2]
COC(=O)C1=C(C)N(C)C(C)=C(C(=O)OC)C1c1cccc(Br)c1 | -5.89 | 5.82 | -5.28 | 1.49 | 46% (inactive)
Cc1ccc(-n2c(SCC(=O)Nc3ccc4c(c3)OCO4)nnc2-c2ccoc2C)cc1 | 7.89 | -0.777 | -1.2 | -1.05 | 40.3% (inactive)
COC(=O)c1sc2[nH]c(=S)n(N)c(=O)c2c1C | 68.1 | 67.4 | 67.6 | 66.3 | 70.6% (inactive)
CCOCC(=O)Nc1sc2c(c1C(=O)OCC)CCCC2 | -16 | 3.07 | 3.98 | 1.75 | 40.6% (inactive)
Cc1cccc2cc(CN(Cc3cccs3)C(c3nnnn3C3CCCC3)C(C)C)c(=O)[nH]c12 (stereo not given) | -2.3 | -6.33 | 1.55 | 3.32 | 59.5% (active)
CN(C)Cc1ccc(F)cc1Sc1cc(Cl)ccc1Cl | -1.47 | -10.1 | -3.1 | 2.77 | 45.2% (inactive)
CCCc1cc(-c2n[nH]c(=S)n2Cc2ccccc2)cs1 | 1.9 | -7.59 | -4.47 | 1.74 | 37.8% (inactive)
CC(C)(C)c1nc2ccccc2c(=O)n1N1C(=O)c2ccccc2C1=O | -2.16 | 4.41 | 5.06 | 3.57 | 36.9% (inactive)
CC1(C)CC2CC(C)(CN2c2ncnc3ccc(Br)cc23)C1 (stereo not given) | -0.537 | -0.287 | 6.56 | 5.43 | 25.7% (inactive)
Cc1cc(C#N)c(SCC(N)=O)nc1-c1ccc(F)cc1 | 9.53 | 7.22 | 2.14 | -4.05 | 50.9% (active)
Cc1nn2c(c1-c1ccccc1)N=C(c1ccco1)CC2c1ccccc1 (stereo not given) | -13.9 | -0.13 | 0.137 | 4.52 | 36.7% (inactive)
O=C(COC(=O)c1ccccc1)Nc1ccccc1Sc1ccccc1 | 5.14 | -16.3 | -4.67 | -4.62 | 66.8% (active)
COc1ccccc1NC(=O)CSc1nnc(Cn2nnc(-c3ccccc3)n2)n1-c1ccccc1 | -5.84 | -2.51 | 2.46 | 3.99 | 61.9% (active)
Cc1nc2ccccc2c(-c2ccccc2)c1C(=O)c1ccccc1 | 2.31 | 4.97 | -6.03 | -0.11 | 88.9% (active)
O=c1c2ccccc2nc2n1C1(CCCCC1)Cc1ccccc1-2 | -3.33 | -1.27 | 0.00333 | -4.35 | 55.1% (active)
CCN1CCN(c2c(Cl)cccc2NC(=O)c2ccc(Br)o2)CC1 | 9.56 | -6.35 | 8.3 | 10.5 | 45.8% (inactive)
Cc1ccc(Nc2cc(C)nc3c(C)ccc([N+](=O)[O-])c23)cc1 | -1.3 | 15.4 | 0.53 | -0.713 | 57.4% (active)
CC1(C)Cc2nc3sc4c(SCC(=O)NC(c5ccccc5)c5ccccc5)ncnc4c3cc2CO1 | 71.8 | 71.7 | 70.8 | 70 | 68.6% (inactive)
CC[C@@H]1Cc2cc(O)ccc2C2=C1c1ccc(O)cc1C[C@H]2CC | -0.0767 | -11.7 | 6.45 | 2.02 | 34.5% (inactive)
O=c1c2ccccc2c(-c2ccc(Br)cc2)nn1Cc1ccccc1 | 4.3 | 8.28 | -3.64 | 0.753 | 72.8% (active)
